Measurements taken from PubChem BioAssay (NCI).
The panel holds about 83,000 compounds, 20% with a hit somewhere; the sample as a whole holds those more often.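 Growth was measured after 48 h exposure to one concentration of compound in 96-well plates. Values under 10 count as active.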 The source made the active and inactive calls.

Legend:
Test in all cases: NCI-60 one-dose screen, 48 h (100 = growth as untreated, 0 = no growth, -100 = all killed)
Details in all cases: 10 µM unless noted
[1] = test system: T-47D breast
[2] = test system: BT-549 breast
[3] = test system: MDA-MB-435 melanoma
[4] = test system: SW-620 colon
[5] = test system: HCT-116 colon
[6] = test system: HCC-2998 colon
[7] = test system: KM12 colon
[8] = test system: MCF7 breast

Measured: growth

O=C1[C@@H]2Cc3c([nH]c4ccccc34)[C@H](c3ccc(Cl)cc3)N2C(=O)CN1C1CCN(Cc2ccccc2)CC1
inactive: [1] 74.5% | [2] 72.1% | [3] 54.8% | [4] 61.3% | [5] 25.5% | [6] 51.4% | [7] 57.6%

COc1ccc(/C=N\NC(=O)c2cnn(CC(O)c3ccccc3)c2N)cc1OCc1ccc(Cl)cc1 (configuration not stated)
inactive: [1] 56.9% | [2] 109% | [3] 78.7% | [4] 64.5% | [5] 49.4% | [6] 108% | [7] 75%

CCOc1cccc(/C(N)=N/C(N)=N/c2nc3ccccc3s2)c1
inactive: [1] 73.1% | [2] 102% | [3] 99.9% | [4] 102% | [5] 72.3% | [6] 111% | [7] 46.4%

O=C(COc1ccc(/C=C2\C(=O)Nc3ccc(Cl)cc32)cc1)Nc1ccc(Cl)cc1
inactive: [1] 68.8% | [2] 70.2% | [3] 55.6% | [4] 45.5% | [5] 15.9% | [6] 89% | [7] 43.2%

COc1ccc(OC)c(CCn2cncc2-c2c[nH]c3ccc(Cl)cc23)c1
inactive: [1] 20.1% | [3] 12.8% | [4] 43.4% | [8] 21.6% | [5] 34.5% | [6] 72.4% | [7] 40.6%

Cc1ccc(C(=O)Nc2ccc(CNCCN3CCNCC3)c(C(F)(F)F)c2)cc1C#Cc1cnc2cccnn12
active: [1] 3.12% | [3] -76.2% | [4] -11.1% | [8] -82.9% | [5] -58.5% | [6] 3.91% | [7] -45.6%

CC(C)=CCC[C@](C)(O)[C@H]1CC[C@]2(C)[C@@H]1CC[C@@H]1[C@@]3(C)CC[C@H](N)C(C)(C)[C@@H]3CC[C@]12C
active: [4] 8.73% | [5] -28.2%
inactive: [1] 107% | [2] 98.8% | [3] 94.2% | [6] 63.3% | [7] 48.9%

O=C(CSc1cc[n+](CCCCO)c2ccccc12)n1ccc2ccccc21
inactive: [1] 96.6% | [3] 107% | [4] 99% | [8] 94.6% | [5] 99.6% | [6] 113% | [7] 96.9%

NC(=O)c1c(NC(=O)c2ccc(C(F)(F)F)cc2)sc2c1CCC(=O)C2
active: [1] -28.9% | [3] -8.14% | [4] -17.5% | [8] 5.66% | [5] 3.88% | [7] 3.34%
inactive: [6] 32.3%

C[C@@H]1OCC2(CCN(c3cnc(C(=O)Nc4cc(F)cc5cccnc45)cn3)CC2)[C@@H]1N
inactive: [1] 37.1% | [2] 90.1% | [3] 82.9% | [4] 12.5% | [5] 15.7% | [6] 84.3% | [7] 83.7%

CCOC(=O)c1c(NC(=O)c2ccc(C(F)(F)F)cc2)sc2c(CN3CCN(C)CC3)c(O)ccc12
active: [1] -35% | [3] -61.5% | [4] -71.2% | [8] -79.5% | [5] -92.5% | [6] -74.9% | [7] -21.2%

C#Cc1cc(C(=O)Nc2ccc(CNCCN3CCOCC3)c(C(F)(F)F)c2)ccc1C
inactive: [1] 82.1% | [3] 94.9% | [4] 97.5% | [8] 83.5% | [5] 90.2% | [6] 102% | [7] 96.2%

Nc1cc(C(=O)N/N=C\c2ccc(OC(F)F)c(OC3CCCC3)c2)nn1CC(O)c1ccccc1 (configuration not stated)
inactive: [1] 83.6% | [2] 118% | [3] 103% | [4] 103% | [5] 103% | [6] 114% | [7] 95.6%

COc1ccc(C2c3[nH]c4ccc(Cl)cc4c3CCN2c2oc(CO)nc2C#N)cc1 (configuration not stated)
inactive: [1] 43.1% | [3] 15.2% | [4] 32.9% | [8] 32% | [5] 32.1% | [6] 57% | [7] 23.4%

O=C(CSc1nc2ccccc2c(=O)n1-c1ccc(S(=O)(=O)Nc2ccc(Cl)nn2)cc1)Nc1ccc(S(=O)(=O)Nc2ccc(Cl)nn2)cc1
inactive: [1] 98.1% | [3] 99.7% | [4] 98.4% | [8] 95.3% | [5] 105% | [6] 120% | [7] 99.4%

COc1cc(C(=O)c2cc(C(C)=O)c3ccc(C)cn23)cc(OC)c1OC
inactive: [1] 37.9% | [2] 53.1% | [4] 32.4% | [5] 18.4% | [6] 61.6% | [7] 28.6%
active: [3] -12.7%

CCCC[n+]1ccc(SCC(=O)n2ccc3ccccc32)c2ccccc21
inactive: [1] 73.3% | [3] 101% | [4] 102% | [8] 83% | [5] 93.1% | [6] 109% | [7] 92.5%

CC1(C)CC[C@]2(C(=O)O)CC[C@]3(C)C(=CC[C@@H]4[C@@]5(C)CC[C@H](NOCCCN)C(C)(C)[C@@H]5CC[C@]43C)[C@@H]2C1
inactive: [1] 73.1% | [2] 80% | [3] 91.7% | [4] 83.8% | [5] 57.2% | [6] 76.3% | [7] 80.9%

CCN(CC)S(=O)(=O)c1ccc(-c2nc(C(Cl)Cl)nc3cc(-c4ccc(F)cc4)nn23)cc1
inactive: [1] 28% | [3] 25.6% | [4] 23.5% | [8] 19.4% | [5] 28.6%
active: [6] 7.38% | [7] 9.84%

CN1CCN(Cc2ccc(/C=N/Nc3ccnc4cc(Cl)ccc34)cc2)CC1
inactive: [1] 103% | [2] 123% | [3] 93.6% | [4] 69.9% | [5] 37% | [6] 67.8% | [7] 74.8%

CCNC(=O)Oc1ccc(/C(=C(/C)c2ccc(Cl)cc2)c2ccc(OCCN3CCCCCC3)cc2)cc1
inactive: [1] 10.8% | [2] 77.5% | [3] 22.5% | [6] 26.1% | [7] 12.7%
active: [4] -74.5% | [5] -80%

Cc1ccc2c(n1)C(=O)C(Cl)=C(Nc1ccc(C)c(C)c1)C2=O
inactive: [4] 33.5% | [5] 12.2% | [6] 57.6% | [7] 51.9%
active: [1] 3.29% | [3] -82.6% | [8] -60.5%

Cc1ccc(-c2cc3nc(C(Cl)Cl)nc(-c4ccc(S(=O)(=O)N(C)C)cc4)n3n2)cc1
inactive: [1] 93.8% | [3] 88.6% | [4] 83.1% | [8] 74.2% | [5] 62.9% | [6] 91.7% | [7] 86.5%

CCOC(=O)c1c(NC(=O)c2cccc(C(F)(F)F)c2)sc2c1CCC(=O)C2
inactive: [1] 17.8% | [3] 59.4% | [4] 13.8% | [8] 34.7% | [5] 12.3% | [6] 87% | [7] 32.2%

Fc1ccc2nc(-c3cnn4cccnc34)sc2c1
inactive: [1] 44.2% | [3] 108% | [4] 93.7% | [8] 26.7% | [5] 88.8% | [6] 83% | [7] 79.8%

CCOC(=O)c1ccc(NC2=C(Cl)C(=O)c3nc(C)ccc3C2=O)cc1
active: [1] -0.935% | [4] -19.6% | [8] -14.5% | [5] 7.29%
inactive: [3] 21.6% | [6] 80.3% | [7] 50.8%

Clc1ccc2[nH]cc(-c3cncn3CCc3ccc4c(c3)OCO4)c2c1
inactive: [1] 37.8% | [3] 71.3% | [4] 79.5% | [8] 63% | [5] 63.2% | [6] 89.9% | [7] 74.6%

CCCCCCOC(=O)c1cc(-c2ccc(F)cc2)nc2ccccc12
inactive: [1] 88.8% | [2] 103% | [3] 99.9% | [4] 93.5% | [5] 93.3% | [6] 106% | [7] 96.1%

CCN(CC)CCOc1ccc(C(=C(C)Cc2ccc(OC)cc2)c2ccc(OCCN(CC)CC)cc2)cc1
inactive: [1] 64.2% | [5] 16.3% | [6] 44.8% | [7] 48.6%
active: [3] -66.1% | [4] -6.4%
